Inconclusive results are not listed. Calls of active or inactive are those of the source. Unless noted, the call rests on the fitted dose curve; in most records, active means well fitted curve in the direction sought with a large enough effect in the repeat runs; inconclusive means weak or mixed curves; inactive means no such curve, though single readings can be large; an effect the other way counts as inactive or inconclusive.
Experiments:
[1] = qHTS assay to identify small molecule antagonists of the estrogen related receptor (ERR) signaling pathway from Tox21 library - cell viability counter screen (AID 1224834); further: nearly all actives have a fitted effect of over 30% in size
Summary of the method: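 Viability readout (CellTiter-Fluor fluorescence, 30 min at 37 C) multiplexed with the ERR assay; cells treated 17.5 h at 37 C with compounds delivered in DMSO.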

[2] = molecular target: Luciferin 4-monooxygenase (Photinus pyralis) (UniProt P08659); experiment: qHTS assay to identify small molecule inhibitors of firefly luciferase (AID 1224835); further: series mostly up to about 120 µM; nearly all actives have a fitted effect of over 25% in size
Summary of the method: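 Quantitative HTS format; KM concentrations of both substrates. Purified P. pyralis FLuc activity quantified from luminescence images.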

[3] = qHTS assay to identify small molecule agonists of the constitutive androstane receptor (CAR) signaling pathway - cell viability counter screen (AID 1224836); further: series mostly up to about 92 µM; nearly all actives have a fitted effect of over 45% in size
Summary of the method: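 Counter screen multiplexed with the CAR reporter readout: HepG2 cells co-transfected with hCAR and the CYP2B6-2.2kb construct receive a 15-concentration compound series and 0.75 uM PK11195 (final), then CellTiter-Fluor fluorescence is read after 23 h.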

[4] = qHTS assay to identify small molecule antagonists of the constitutive androstane receptor (CAR) signaling pathway - cell viability counter screen (AID 1224837); further: series mostly up to about 92 µM; nearly all actives have a fitted effect of over 45% in size
Summary of the method: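 Fluorescence from CellTiter-Fluor served as the viability signal. Human hepatoma HepG2 cells stably bearing hCAR and CYP2B6-2.2kb received compound plus CITCO (50 nM final) for 23 hr.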

[5] = molecular target: Nuclear receptor subfamily 1 group I member 3 (Homo sapiens) (UniProt Q14994); experiment: qHTS assay to identify small molecule antagonists of the constitutive androstane receptor (CAR) signaling pathway (AID 1224838);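 further: HepG2 cells stably expressing hCAR with CYP2B6 luciferase reporter stimulated by CITCO; nearly all actives have a fitted effect of over 40% in size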
Summary of the method: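 Quantitative HTS in double-stable HepG2-CYP2B6-hCAR cells. After 4 h plating, cells get compound (15 concentrations) and CITCO at 50 nM final, incubate 24 h at 37 C, then ONE-Glo luminescence is read.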

[6] = molecular target: Nuclear receptor subfamily 1 group I member 3 (Homo sapiens) (UniProt Q14994); experiment: qHTS assay to identify small molecule agonists of the constitutive androstane receptor (CAR) signaling pathway (AID 1224839); further: series mostly up to about 92 µM; nearly all actives have a fitted effect of over 15% in size
Summary of the method: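 A 15-concentration quantitative screen uses HepG2 cells co-transfected stably with human CAR and CYP2B6-2.2kb reporter. Treatment lasts 24 h with 0.75 uM PK11195 final present; ONE-Glo luminescence is the signal.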

[7] = qHTS assay to identify small molecule antagonists of the estrogen related receptor signaling pathway with the pleiotropic PPARgamma coactivator (PGC) from Tox21 10K library - cell viability counter screen (AID 1224840; active means well fitted cell-killing curve with a large enough effect in the repeat runs, not every such curve was filed as active; further: nearly all actives have a fitted effect of over 40% in size)
Summary of the method: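 Compounds in DMSO, alongside positive and negative controls, were pinned onto PGC/ERR cells (2,000 per well). Exposure lasted 17.5 hours at 37 C, followed by a 30-minute CellTiter-Fluor incubation and fluorescence reading.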

[8] = qHTS assay to identify small molecule antagonists of the estrogen related receptor signaling pathway with the pleiotropic PPARgamma coactivator (PGC) from Tox21 10K library (AID 1224841; call rule not given here; further: series mostly up to about 92 µM; actives are mostly falling curves and most rising ones were filed inactive; nearly all actives have a fitted effect of over 50% in size)
Summary of the method: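 Compound exposure ran 18 hours at 37 C in PGC/ERR cells (2,000/well) that had first rested 6 hours in a 37 C/5% CO2 incubator. Luciferase activity was then detected with One-Glo after a 30-minute room-temperature step.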

[9] = qHTS assay to identify small molecule agonists of the estrogen related receptor signaling pathway with the pleiotropic PPARgamma coactivator (PGC) from Tox21 10K library (AID 1224842); further: nearly all actives have a fitted effect of over 15% in size
Summary of the method: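 PGC/ERR reporter cells (NTP line) were seeded 2,000 per well, rested 6 h at 37 C/5% CO2, then pin-dosed with compounds in DMSO for 18 h at 37 C; luciferase read by One-Glo luminescence after 30 min at room temperature.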

[10] = molecular target: Thyrotropin receptor (Homo sapiens) (UniProt P16473); experiment: qHTS assay to identify small molecule agonists of the thyroid stimulating hormone receptor (TSHR) signaling pathway (AID 1224843; calls by dose curve; further: nearly all actives have a fitted effect of over 45% in size)
Summary of the method: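 Cell line HEK293 with TSHR; density 800/well. Exposure 30 min RT. Readout HTRF cAMP (cAMP-d2/anti-cAMP-cryptate), 1 h RT before reading.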

[11] = qHTS assay to identify small molecule agonists of the hypoxia (HIF-1) signaling pathway - cell viability counter screen (AID 1224844; calls by dose curve; further: nearly all actives have a fitted effect of over 50% in size)
Summary of the method: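 Luminescent ATP content (CellTiter-Glo, 30 min, room temperature) served as the viability measure in HRE-bla ME-180 cells exposed to compounds for 17 hrs in low-serum medium (0.5% dialyzed FBS).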

[12] = qHTS assay to identify small molecule agonists of H2AX (AID 1224845; active means well fitted activation curve with a large enough effect in the signal ratio in the repeat runs, not every such curve was filed as active; the % refers to the signal ratio)
Summary of the method: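 Wild-type CHO-K1 cells plated overnight, then exposed 3 hr at 37C to compounds at 15 concentrations (0.76% DMSO). Lysed, then HTRF anti-pH2AX(S139)-cryptate/anti-H2AX-d2 detection after 24 hr at room temperature; emissions 665 and 620 nm.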

[13] = qHTS assay to identify small molecule agonists of the hypoxia (HIF-1) signaling pathway (AID 1224846; active means well fitted activation curve with a large enough effect in the signal ratio in the repeat runs, not every such curve was filed as active; the % refers to the signal ratio)
Summary of the method: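 Measured by blue/green FRET after loading CCF4-AM: beta-lactamase expressed from a hypoxia response element in ME-180 cells. Test agents were delivered in DMSO and left 17 hrs; cells had been plated 5 hrs earlier in low-serum (0.5% dialyzed FBS) medium.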

[14] = qHTS assay to identify small molecule agonists of H2AX - cell viability counter screen (AID 1224847; calls by dose curve; further: top concentration of the series differs between compounds; nearly all actives have a fitted effect of over 30% in size)
Summary of the method: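 We seed wild-type CHO-K1 cells overnight, treat them for 3 hr at 37C with compounds in 15-concentration series, and quantify remaining viability by CellTiter-Glo luminescence.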

[15] = qHTS assay to identify small molecule antagonists of the estrogen related receptor (ERR) signaling pathway from Tox21 library (AID 1224848); further: nearly all actives have a fitted effect of over 50% in size
Summary of the method: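 Screening used an ERR reporter line supplied by NTP, exposed for 18 h at 37 C to library compounds delivered in DMSO. Signal was luciferase luminescence developed with ONE-Glo at room temperature for 30 min.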

[16] = qHTS RealTime-Glo MT Cell Viability Assay in HepG2 cells - 24 hour (AID 1224867); further: nearly all actives have a fitted effect of over 50% in size; further: potency means the concentration at half of the fitted maximal effect
Summary of the method: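 Cells + NanoLuc/prosubstrate dispensed (600 cells/well) → 5 h at 37 C/5% CO2 → compounds in DMSO transferred → 40 h incubation at 37 C, luminescence read at 0, 8, 16, 24, 32, 40 h.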

[17] = qHTS RealTime-Glo MT Cell Viability Assay in HEK293 cells - 32 hour (AID 1224868)
Summary of the method: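 Tox21 10K qHTS, HEK293, 600 cells/well, RealTime-Glo reagent co-dispensed with cells; 5 h preincubation, compound by pintool, 37 C, luminescence at 0–40 h.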

[18] = A CellTox Green Cytotoxicity Assay to monitor cytotoxicity in HEK293 cells - 0 hour (AID 1224869); further: nearly all actives have a fitted effect of over 50% in size
Summary of the method: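 Each value comes from one timepoint of a single continuous run in which HEK293 cells with CellTox Green were exposed to compound for up to 40 h at 37 C, dye fluorescence rising with cell death.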

[19] = qHTS RealTime-Glo MT Cell Viability Assay in HepG2 cells - 40 hour (AID 1224870); further: nearly all actives have a fitted effect of over 50% in size
Summary of the method: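 HepG2 cells mixed with RealTime-Glo MT reagents (NanoLuc plus cell-permeant prosubstrate) were seeded at 600 cells/well, incubated 5 h at 37 C/5% CO2, then pinned with compounds in DMSO; nonlytic luminescence tracked viability during 40 h treatment.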

Measured: Potency

Sequence of Luciferin 4-monooxygenase (Photinus pyralis) (P08659 whole entry, looked up): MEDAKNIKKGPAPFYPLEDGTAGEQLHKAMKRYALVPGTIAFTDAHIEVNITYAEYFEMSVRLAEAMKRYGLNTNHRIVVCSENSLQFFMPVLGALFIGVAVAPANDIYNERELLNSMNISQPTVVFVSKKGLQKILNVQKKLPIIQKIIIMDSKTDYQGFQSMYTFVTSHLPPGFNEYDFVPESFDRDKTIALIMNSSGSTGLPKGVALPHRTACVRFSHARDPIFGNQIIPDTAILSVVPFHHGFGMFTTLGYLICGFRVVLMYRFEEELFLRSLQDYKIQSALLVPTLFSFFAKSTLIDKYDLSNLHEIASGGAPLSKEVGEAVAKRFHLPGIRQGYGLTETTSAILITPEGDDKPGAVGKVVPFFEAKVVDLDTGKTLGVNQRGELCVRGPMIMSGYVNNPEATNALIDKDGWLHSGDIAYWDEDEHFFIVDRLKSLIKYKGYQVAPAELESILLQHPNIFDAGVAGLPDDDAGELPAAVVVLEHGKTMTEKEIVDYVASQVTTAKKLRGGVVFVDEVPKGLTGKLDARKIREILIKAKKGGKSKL
Sequence of Nuclear receptor subfamily 1 group I member 3 (Homo sapiens) (Q14994 whole entry, looked up): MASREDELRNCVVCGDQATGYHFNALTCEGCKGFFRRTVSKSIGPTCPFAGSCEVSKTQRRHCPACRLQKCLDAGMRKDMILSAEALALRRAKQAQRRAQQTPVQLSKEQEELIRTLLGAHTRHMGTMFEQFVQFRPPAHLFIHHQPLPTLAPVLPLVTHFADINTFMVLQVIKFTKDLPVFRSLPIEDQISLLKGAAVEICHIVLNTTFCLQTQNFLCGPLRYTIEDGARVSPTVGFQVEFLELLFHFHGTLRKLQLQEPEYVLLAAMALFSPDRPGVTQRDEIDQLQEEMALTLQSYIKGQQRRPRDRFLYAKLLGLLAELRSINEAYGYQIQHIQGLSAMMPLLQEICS
Sequence of Thyrotropin receptor (Homo sapiens) (P16473 whole entry, looked up): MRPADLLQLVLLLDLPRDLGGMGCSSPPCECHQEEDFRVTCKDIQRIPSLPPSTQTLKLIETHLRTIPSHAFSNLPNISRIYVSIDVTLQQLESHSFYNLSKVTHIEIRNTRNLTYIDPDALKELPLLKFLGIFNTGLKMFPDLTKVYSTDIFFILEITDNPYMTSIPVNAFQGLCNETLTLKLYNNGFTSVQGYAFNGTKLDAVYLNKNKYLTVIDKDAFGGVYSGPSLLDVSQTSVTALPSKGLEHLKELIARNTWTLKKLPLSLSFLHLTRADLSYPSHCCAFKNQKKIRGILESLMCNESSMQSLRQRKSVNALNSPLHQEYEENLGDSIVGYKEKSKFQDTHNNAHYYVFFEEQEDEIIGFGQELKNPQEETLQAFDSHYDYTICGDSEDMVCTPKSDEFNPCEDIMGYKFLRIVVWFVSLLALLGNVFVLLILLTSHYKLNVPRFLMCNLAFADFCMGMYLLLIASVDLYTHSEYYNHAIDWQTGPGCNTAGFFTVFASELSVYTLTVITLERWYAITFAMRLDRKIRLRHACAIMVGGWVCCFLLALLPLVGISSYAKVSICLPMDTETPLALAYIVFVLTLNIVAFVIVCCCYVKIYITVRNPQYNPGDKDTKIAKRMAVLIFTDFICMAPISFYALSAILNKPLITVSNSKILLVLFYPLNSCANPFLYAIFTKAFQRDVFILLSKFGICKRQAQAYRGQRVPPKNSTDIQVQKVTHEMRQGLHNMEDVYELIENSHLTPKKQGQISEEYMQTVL

N#Cc1ccccc1
inactive: all assays above

O=C(O)Cn1c(=O)n(Cc2ccc(Br)cc2F)c(=O)c2ccc(Cl)cc21
active: [16] 38.9 µM
not listed: [17]
inactive: all other assays above

CCNc1cccc(C)c1
inactive: all assays above

CCOCC(=O)O
inactive: all assays above

CC1(C)S[C@@H]2[C@H](NC(=O)COc3ccccc3)C(=O)N2[C@H]1C(=O)O
not listed: [13]
inactive: all other assays above

CCCOC(=O)c1ccccc1
inactive: all assays above

O=C(O)CCCCCCCCC(=O)O
inactive: all assays above

CC(C)=CCl
not listed: [8] | [9] | [15]
inactive: all other assays above
